Test systems include HCT-15 colon; HT29 colon; SNB-75 CNS; SNB-19 CNS; U251 CNS; PC-3 prostate; LOX IMVI melanoma; UACC-62 melanoma; SK-MEL-28 melanoma.
What all share (test): NCI-60 one-dose screen, 48 h (100 = growth as untreated, 0 = no growth, -100 = all killed)
Holding throughout (settings): 10 µM unless noted

Compounds without any hit were thinned out: in the full panel of roughly 83,000, 20% have a hit.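 Cell lines were cultured in 96-well plates, exposed to a single compound concentration, and assessed for percent growth 48 hours later.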 Unmarked numbers belong to inactive results. Calls of active or inactive are those of the source. The calls were made as follows: active = growth percent below 10; inactive = the rest.

As for `CC(=O)OC[C@H]1O[C@H](OC(C)=O)[C@H](NC(=O)/C=C/CCl)[C@@H](OC(C)=O)[C@@H]1OC(C)=O`, the growth in the assay on HCT-15 colon was 99.1%; in the assay with HT29 colon it was 54.3%; in the assay with SNB-75 CNS, 71.3%; with SNB-19 CNS, 86.8%; in the assay on U251 CNS it was 45.1%; with PC-3 prostate it was 70.4%. The growth in the assay with LOX IMVI melanoma was 68.8%.

As for `CS(=O)(=O)c1ccc(-n2nc(-c3ccc(Br)cc3)c3ccccc3c2=O)cc1`, the growth was 93.4% with HCT-15 colon; 101% with HT29 colon; 70.5% in the assay with SNB-75 CNS; 92.5% in the assay on SNB-19 CNS; 97.1% with U251 CNS; 89.3% in the assay on PC-3 prostate. The growth was 97% in the assay with UACC-62 melanoma and 113% in the assay with SK-MEL-28 melanoma.

With `Cc1c(/C=C/[N+](=O)[O-])ccc2c1[nH]c1ccccc12`, the growth is 81.3% with HCT-15 colon; 96.5% with HT29 colon; 107% in the assay with SNB-75 CNS; 100% with SNB-19 CNS; 73.7% in the assay on U251 CNS; 95.5% with PC-3 prostate. Further, the results for the growth in the assay on UACC-62 melanoma and in the assay on SK-MEL-28 melanoma were 81% and 113%, respectively.

For `CNC(=O)c1cc(Oc2ccc(NC(=O)Nc3ccc(Cl)c(SC)c3)c(F)c2)ccn1`, the growth was 50% in the assay on HCT-15 colon; 30% in the assay with HT29 colon; 71% with SNB-75 CNS; 75% with SNB-19 CNS; 56% with U251 CNS; 34.2% in the assay on PC-3 prostate. Besides, the growth with UACC-62 melanoma was 28%; with LOX IMVI melanoma it was 37.7%; in the assay with SK-MEL-28 melanoma it was 56.7%.

For the compound `CCOC(=O)c1c(C(=O)OCC)c2cc(-c3ccn4c(C(=O)c5ccccc5)c(C(=O)OCC)c(C(=O)OCC)c4c3)ccn2c1C(=O)c1ccccc1`, the growth was 95.6% with HCT-15 colon; 97.3% in the assay on HT29 colon; 84.1% in the assay on SNB-75 CNS; 100% with SNB-19 CNS; 99.7% with U251 CNS; 80.6% with PC-3 prostate. The growth in the assay with UACC-62 melanoma is 85.2%; with LOX IMVI melanoma, 85.1%; with SK-MEL-28 melanoma it was 113%.

Turning to `CCCSc1ccc2nc(NC(=O)OC)[nH]c2c1`, the growth in the assay with HCT-15 colon is 18.1%; with HT29 colon it was 2.84% (active); in the assay with SNB-75 CNS, 22.4%; in the assay on SNB-19 CNS, 29.9%; in the assay with U251 CNS it was 14.1%; in the assay with PC-3 prostate it was 20.7%. Besides, the results for the growth in the assay with UACC-62 melanoma, in the assay on LOX IMVI melanoma and with SK-MEL-28 melanoma were 27.6%, 50.1% and 53.7%, respectively.

With `CC(=O)c1cc2c(N)c(C(=O)Nc3cccc4ccccc34)sc2nc1C`, the growth in the assay with HCT-15 colon was 33.8%; in the assay on HT29 colon, 5.75% (active); with SNB-75 CNS, 19.8%; in the assay with SNB-19 CNS, 21.7%; in the assay with U251 CNS, 15.3%; in the assay on PC-3 prostate, 17.5%. For the same compound, the growth in the assay on UACC-62 melanoma was 23.5%; in the assay with LOX IMVI melanoma, 41.1%; with SK-MEL-28 melanoma, 67.2%.

As for `c1ccc(Cn2cc(-c3nc4ccccc4s3)c3cccnc32)cc1`, the growth with HCT-15 colon was 109%; with HT29 colon, 100%; in the assay with SNB-75 CNS it was 91%; with SNB-19 CNS, 110%; with U251 CNS, 100%; in the assay with PC-3 prostate, 97%. For the same compound, the figures for the growth with UACC-62 melanoma, in the assay with LOX IMVI melanoma and in the assay with SK-MEL-28 melanoma were 97.6%, 99.3% and 113%, respectively.

`O=C(Cn1cccc(Nc2ccccc2)c1=O)Nc1ccccc1`: the growth in the assay on HCT-15 colon was 101%; in the assay with HT29 colon it was 106%; with SNB-75 CNS, 84.9%; with SNB-19 CNS it was 97.1%; with U251 CNS it was 97.8%; in the assay with PC-3 prostate it was 97.3%. In addition, the growth is 93.6% in the assay on UACC-62 melanoma and 104% with SK-MEL-28 melanoma.

Consider `CCOC(=O)c1cc(C(=O)c2ccc(O)c(O)c2)n2ccc(-c3ccn4c(C(=O)c5ccc(O)c(O)c5)cc(C(=O)OCC)c4c3)cc12`, for which the growth was 88% in the assay on HCT-15 colon; 96% in the assay on HT29 colon; 87.3% in the assay with SNB-75 CNS; 93.9% in the assay with SNB-19 CNS; 97% with U251 CNS; 89.1% in the assay on PC-3 prostate. In addition, the growth in the assay on UACC-62 melanoma was 97.9%; in the assay with LOX IMVI melanoma it was 89%; with SK-MEL-28 melanoma, 113%.

Take `Cc1cc(N2CCOCC2)nc(N[C@@H]2CCC[C@H](Nc3ccnc4cc(Cl)ccc34)C2)n1`: the growth in the assay on HCT-15 colon was -43.5% (active); with HT29 colon, -52.9% (active); in the assay on SNB-75 CNS it was -37.3% (active); in the assay with SNB-19 CNS, 34.8%; with U251 CNS it was -57.3% (active); in the assay on PC-3 prostate, 9.75% (active). Further, the growth is -79.7% (active) in the assay on UACC-62 melanoma, -77.3% (active) in the assay on LOX IMVI melanoma and -74.3% (active) in the assay on SK-MEL-28 melanoma.

`COC(=O)c1ccc(Cn2cnc3c(N)ncnc32)cc1`: the growth in the assay on HCT-15 colon was 99.8%; in the assay with HT29 colon, 98.6%; with SNB-75 CNS, 86.7%; in the assay with SNB-19 CNS, 104%; in the assay with U251 CNS, 111%; with PC-3 prostate, 111%. The growth is 102% with UACC-62 melanoma and 104% in the assay on SK-MEL-28 melanoma.

Turning to `CC1=C[C@H]2c3c(c(O)c(O)c4oc(-c5ccccc5)cc(=O)c34)[C@H](c3cc(O)c(O)c4oc(-c5ccccc5)cc(=O)c34)[C@H]2C(C)(C)C1`, the growth in the assay on HCT-15 colon is 11.3%; with HT29 colon it was 9.18% (active); in the assay with SNB-75 CNS, -8.01% (active); with SNB-19 CNS, 11.9%; with U251 CNS, 2.66% (active); in the assay with PC-3 prostate, 5.35% (active). The growth in the assay with UACC-62 melanoma is -46.3% (active); with LOX IMVI melanoma, -86.5% (active); in the assay with SK-MEL-28 melanoma, 8% (active).

As for `CC(=O)c1cc2c(N)c(C(=O)Nc3cccc(F)c3C)sc2nc1C`, the growth with HCT-15 colon was 85%; with HT29 colon, 81.6%; with SNB-75 CNS, 68.1%; with SNB-19 CNS, 83.1%; in the assay with U251 CNS, 93.3%; with PC-3 prostate it was 81.4%. Moreover, the growth is 52.1% with UACC-62 melanoma, 96.9% with LOX IMVI melanoma and 97.4% in the assay with SK-MEL-28 melanoma.

On to `c1ccc(CCNc2ncnc3[nH]ncc23)cc1`, for which the growth in the assay on HCT-15 colon is 105%; in the assay on HT29 colon, 94%; in the assay with SNB-75 CNS it was 92.6%; in the assay with SNB-19 CNS, 105%; with U251 CNS, 94.1%; with PC-3 prostate it was 67%. Also, the growth with UACC-62 melanoma was 86.4%; with LOX IMVI melanoma, 89.1%; in the assay on SK-MEL-28 melanoma, 114%.

As for `Cc1cc(N2CCN(C)CC2)nc(NC2CCCC(Nc3ccnc4cc(Cl)ccc34)C2)n1` (stereo unspecified), the growth with HCT-15 colon is -35.7% (active); with HT29 colon it was -53.1% (active); in the assay on SNB-75 CNS, -25.6% (active); in the assay on SNB-19 CNS, 9.07% (active); with U251 CNS, -51.4% (active); in the assay on PC-3 prostate, 8.55% (active). Further, the growth in the assay on UACC-62 melanoma is -90.7% (active); in the assay on LOX IMVI melanoma it was -81.8% (active); in the assay on SK-MEL-28 melanoma it was -75.8% (active).

As to `CNc1ccc(-c2cc(=O)oc3ccc(Cl)cc23)cc1`, the growth is 14.9% in the assay with HCT-15 colon; -2.77% (active) in the assay with HT29 colon; 40.9% with SNB-75 CNS; 22.7% in the assay with SNB-19 CNS; 8.91% (active) with U251 CNS; 12.8% in the assay with PC-3 prostate. The growth was 31.7% in the assay on UACC-62 melanoma, 24.1% in the assay with LOX IMVI melanoma and 58.5% in the assay on SK-MEL-28 melanoma.

For the compound `CN1CCN(c2nc(NCCCNc3ccnc4cc(Cl)ccc34)c3ccccc3n2)CC1`, the growth with HCT-15 colon is 52.7%; in the assay with HT29 colon it was 6.44% (active); in the assay on SNB-75 CNS, 79.6%; in the assay with SNB-19 CNS it was 45.4%; in the assay with U251 CNS it was 2% (active); with PC-3 prostate it was 43.4%. For the same compound, the growth with UACC-62 melanoma is -65.7% (active); in the assay with LOX IMVI melanoma, -43.8% (active); in the assay on SK-MEL-28 melanoma, -48.5% (active).

For the origin of these results see PubChem BioAssay (NCI).
